Reference: publication PMC5540273 (PLoS ONE, 2017)
Where two headings read alike, the source gives them in different places.

What was measured:
GRK4 = settings: concentration: 1 μM, replicates: in singlicate; n = 1
GRK7 = settings: concentration: 1 μM, replicates: in singlicate; n = 1
GSK3A = settings: concentration: 1 μM, replicates: in singlicate; n = 1
GSK3B = settings: n = 1
HASPIN = system: T1, HASPIN; settings: concentration: 1 μM, replicates: in singlicate; n = 1
T1 construct: gene GSG2

HCK = settings: concentration: 1 μM, replicates: in singlicate; n = 1
HIPK1 = settings: concentration: 1 μM, replicates: in singlicate; n = 1
HIPK2 = settings: concentration: 1 μM, replicates: in singlicate; n = 1
HIPK3 = settings: concentration: 1 μM, replicates: in singlicate; n = 1
HIPK4 = settings: concentration: 1 μM, replicates: in singlicate; n = 1
HPK1 = settings: concentration: 1 μM, replicates: in singlicate; n = 1
HUNK = settings: concentration: 1 μM, replicates: in singlicate; n = 1
ICK = settings: concentration: 1 μM, replicates: in singlicate; n = 1
IGF1R = settings: concentration: 1 μM, replicates: in singlicate; n = 1
IKK-alpha = system: T2, IKK-alpha; settings: concentration: 1 μM, replicates: in singlicate; n = 1
T2 construct: gene CHUK

IKK-beta = system: T3, IKK-beta; settings: concentration: 1 μM, replicates: in singlicate; n = 1
T3 construct: gene IKBKB

IKK-epsilon = system: T4, IKK-epsilon; settings: concentration: 1 μM, replicates: in singlicate; n = 1
T4 construct: gene IKBKE

INSRR = settings: concentration: 1 μM, replicates: in singlicate; n = 1
INSR = settings: concentration: 1 μM, replicates: in singlicate; n = 1
IRAK1 = settings: concentration: 1 μM, replicates: in singlicate; n = 1
[1] = concentration: 1 μM, replicates: in singlicate
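Also: KINOMEscan kinase panel screen.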

SMILES: COc1cc2c(cc1OC[C@@H](O)CO)ncc1c3ccc(C#N)cc3[nH]c21
- %Inh (GRK4): 73%
- %Inh (GRK7): 5%
- %Inh (GSK3A): 0%
- %Inh (GSK3B; [1]): 0%
- %Inh (HASPIN): 91.2%
- %Inh (HCK): 4%
- %Inh (HIPK1): 94.4%
- %Inh (HIPK2): 98%
- %Inh (HIPK3): 94.2%
- %Inh (HIPK4): 47%
- %Inh (HPK1): 0%
- %Inh (HUNK): 0%
- %Inh (ICK): 0%
- %Inh (IGF1R): 0%
- %Inh (IKK-alpha): 51%
- %Inh (IKK-beta): 35%
- %Inh (IKK-epsilon): 40%
- %Inh (INSRR): 0%
- %Inh (INSR): 0%
- %Inh (IRAK1): 97.2%

SMILES: c1ccc(-c2n[nH]cc2-c2ccnc3ccccc23)nc1 [GW271431]
- %Inh (GRK4): 0%
- %Inh (GRK7): 23%
- %Inh (GSK3A): 15%
- %Inh (GSK3B; [1]): 17%
- %Inh (HASPIN): 10%
- %Inh (HCK): 0%
- %Inh (HIPK1): 15%
- %Inh (HIPK2): 0%
- %Inh (HIPK3): 26%
- %Inh (HIPK4): 0%
- %Inh (HPK1): 27%
- %Inh (HUNK): 4%
- %Inh (ICK): 0%
- %Inh (IGF1R): 12%
- %Inh (IKK-alpha): 0%
- %Inh (IKK-beta): 0%
- %Inh (IKK-epsilon): 22%
- %Inh (INSRR): 1%
- %Inh (INSR): 6%
- %Inh (IRAK1): 6%

SMILES: COc1ccc(S(=O)(=O)NC2CCN(c3cc(C)nc(Nc4cccc(C#N)c4)n3)CC2)cc1.O=C(O)C(F)(F)F [GSK1653539]
- %Inh (GRK4): 0%
- %Inh (GRK7): 0%
- %Inh (GSK3A): 6%
- %Inh (GSK3B; [1]): 0%
- %Inh (HASPIN): 22%
- %Inh (HCK): 0%
- %Inh (HIPK1): 0%
- %Inh (HIPK2): 0%
- %Inh (HIPK3): 4%
- %Inh (HIPK4): 0%
- %Inh (HPK1): 38%
- %Inh (HUNK): 2%
- %Inh (ICK): 0%
- %Inh (IGF1R): 0%
- %Inh (IKK-alpha): 0%
- %Inh (IKK-beta): 0%
- %Inh (IKK-epsilon): 49%
- %Inh (INSRR): 0%
- %Inh (INSR): 0%
- %Inh (IRAK1): 0%

SMILES: O=C(NCCNc1ccnc(Nc2ccc(F)cc2)n1)c1cc2ccccc2s1 [GSK1379874]
- %Inh (GRK4): 0%
- %Inh (GRK7): 0%
- %Inh (GSK3A): 0%
- %Inh (GSK3B; [1]): 6%
- %Inh (HASPIN): 19%
- %Inh (HCK): 0%
- %Inh (HIPK1): 0%
- %Inh (HIPK2): 0%
- %Inh (HIPK3): 0%
- %Inh (HIPK4): 0%
- %Inh (HPK1): 33%
- %Inh (HUNK): 12%
- %Inh (ICK): 0%
- %Inh (IGF1R): 0%
- %Inh (IKK-alpha): 0%
- %Inh (IKK-beta): 0%
- %Inh (IKK-epsilon): 22%
- %Inh (INSRR): 0%
- %Inh (INSR): 0%
- %Inh (IRAK1): 16%

SMILES: Cc1nnc(-c2ccc3ncc(-c4ccc(S(C)=O)cc4)n3c2)o1 (stereo not shown)
- %Inh (GRK4): 0%
- %Inh (GRK7): 16%
- %Inh (GSK3A): 1%
- %Inh (GSK3B; [1]): 1%
- %Inh (HASPIN): 30%
- %Inh (HCK): 0%
- %Inh (HIPK1): 21%
- %Inh (HIPK2): 40%
- %Inh (HIPK3): 16%
- %Inh (HIPK4): 5%
- %Inh (HPK1): 0%
- %Inh (HUNK): 0%
- %Inh (ICK): 22%
- %Inh (IGF1R): 0%
- %Inh (IKK-alpha): 15%
- %Inh (IKK-beta): 21%
- %Inh (IKK-epsilon): 0%
- %Inh (INSRR): 0%
- %Inh (INSR): 2%
- %Inh (IRAK1): 7%

SMILES: Fc1ccc(-c2ncn(CCCN3CCOCC3)c2-c2ccccn2)cc1 [SB-211742]
- %Inh (GRK4): 0%
- %Inh (GRK7): 0%
- %Inh (GSK3A): 0%
- %Inh (GSK3B; [1]): 0%
- %Inh (HASPIN): 0%
- %Inh (HCK): 6%
- %Inh (HIPK1): 38%
- %Inh (HIPK2): 0%
- %Inh (HIPK3): 0%
- %Inh (HIPK4): 26%
- %Inh (HPK1): 11%
- %Inh (HUNK): 54%
- %Inh (ICK): 0%
- %Inh (IGF1R): 0%
- %Inh (IKK-alpha): 0%
- %Inh (IKK-beta): 0%
- %Inh (IKK-epsilon): 0%
- %Inh (INSRR): 0%
- %Inh (INSR): 0%
- %Inh (IRAK1): 0%

SMILES: CNc1ncnc2[nH]ncc12 [SKF-18355]
- %Inh (GRK4): 4%
- %Inh (GRK7): 0%
- %Inh (GSK3A): 0%
- %Inh (GSK3B; [1]): 25%
- %Inh (HASPIN): 44%
- %Inh (HCK): 16%
- %Inh (HIPK1): 42%
- %Inh (HIPK2): 0%
- %Inh (HIPK3): 12%
- %Inh (HIPK4): 0%
- %Inh (HPK1): 0%
- %Inh (HUNK): 34%
- %Inh (ICK): 0%
- %Inh (IGF1R): 0%
- %Inh (IKK-alpha): 0%
- %Inh (IKK-beta): 0%
- %Inh (IKK-epsilon): 0%
- %Inh (INSRR): 0%
- %Inh (INSR): 7%
- %Inh (IRAK1): 9%

SMILES: O=c1cc(N2CCOCC2)nc2n(Cc3cccc(C(F)(F)F)c3)ccn12 [GSK2297543]
- %Inh (GRK4): 0%
- %Inh (GRK7): 0%
- %Inh (GSK3A): 6%
- %Inh (GSK3B; [1]): 3%
- %Inh (HASPIN): 0%
- %Inh (HCK): 0%
- %Inh (HIPK1): 18%
- %Inh (HIPK2): 0%
- %Inh (HIPK3): 7%
- %Inh (HIPK4): 1%
- %Inh (HPK1): 20%
- %Inh (HUNK): 41%
- %Inh (ICK): 0%
- %Inh (IGF1R): 0%
- %Inh (IKK-alpha): 0%
- %Inh (IKK-beta): 0%
- %Inh (IKK-epsilon): 7%
- %Inh (INSRR): 0%
- %Inh (INSR): 14%
- %Inh (IRAK1): 0%

SMILES: CCc1ccnc(/C=C/c2n[nH]c3cc(Sc4ccccc4C(=O)NC)ccc23)c1
- %Inh (GRK4): 2%
- %Inh (GRK7): 0%
- %Inh (GSK3A): 2%
- %Inh (GSK3B; [1]): 6%
- %Inh (HASPIN): 11%
- %Inh (HCK): 0%
- %Inh (HIPK1): 3%
- %Inh (HIPK2): 0%
- %Inh (HIPK3): 6%
- %Inh (HIPK4): 15%
- %Inh (HPK1): 30%
- %Inh (HUNK): 0%
- %Inh (ICK): 0%
- %Inh (IGF1R): 0%
- %Inh (IKK-alpha): 8%
- %Inh (IKK-beta): 4%
- %Inh (IKK-epsilon): 14%
- %Inh (INSRR): 0%
- %Inh (INSR): 0%
- %Inh (IRAK1): 8%

SMILES: COc1cc2c(cc1OCCN1CCN(C)CC1)ncc1c3ccc(C#N)cc3[nH]c21
- %Inh (GRK4): 0%
- %Inh (GRK7): 0%
- %Inh (GSK3A): 0%
- %Inh (GSK3B; [1]): 0%
- %Inh (HASPIN): 76%
- %Inh (HCK): 0%
- %Inh (HIPK1): 97.6%
- %Inh (HIPK2): 100%
- %Inh (HIPK3): 96%
- %Inh (HIPK4): 55%
- %Inh (HPK1): 11%
- %Inh (HUNK): 0%
- %Inh (ICK): 10%
- %Inh (IGF1R): 0%
- %Inh (IKK-alpha): 44%
- %Inh (IKK-beta): 29%
- %Inh (IKK-epsilon): 70%
- %Inh (INSRR): 0%
- %Inh (INSR): 0%
- %Inh (IRAK1): 97.2%

SMILES: O=C1NC(=O)C(N2CCc3ccccc32)=C1c1cccc(Cl)c1 [SB-408010]
- %Inh (GRK4): 29%
- %Inh (GRK7): 5%
- %Inh (GSK3A): 2%
- %Inh (GSK3B; 1 µM): 27%
- %Inh (HASPIN): 0%
- %Inh (HCK): 25%
- %Inh (HIPK1): 27%
- %Inh (HIPK2): 13%
- %Inh (HIPK3): 7%
- %Inh (HIPK4): 0%
- %Inh (HPK1): 19%
- %Inh (HUNK): 20%
- %Inh (ICK): 40%
- %Inh (IGF1R): 0%
- %Inh (IKK-alpha): 0%
- %Inh (IKK-beta): 10%
- %Inh (IKK-epsilon): 0%
- %Inh (INSRR): 0%
- %Inh (INSR): 0%
- %Inh (IRAK1): 0%
